What all share (parameters): scale not given: direction of the effect not stated beside the values
The target of assay [1] is Protein translocase subunit SecA (Escherichia coli (strain K12)) (UniProt P10408). The assay is described as follows: Assay to Identify E. coli SecA ATPase Inhibitors. The class given is functional. The conditions noted are these: 30 µM.
For assay [2], the target named is T1, Ubiquitin-activating enzyme e1, putative (Leishmania donovani (strain BPK282A1)) (UniProt E9BSI1).
T1 sequence (whole entry): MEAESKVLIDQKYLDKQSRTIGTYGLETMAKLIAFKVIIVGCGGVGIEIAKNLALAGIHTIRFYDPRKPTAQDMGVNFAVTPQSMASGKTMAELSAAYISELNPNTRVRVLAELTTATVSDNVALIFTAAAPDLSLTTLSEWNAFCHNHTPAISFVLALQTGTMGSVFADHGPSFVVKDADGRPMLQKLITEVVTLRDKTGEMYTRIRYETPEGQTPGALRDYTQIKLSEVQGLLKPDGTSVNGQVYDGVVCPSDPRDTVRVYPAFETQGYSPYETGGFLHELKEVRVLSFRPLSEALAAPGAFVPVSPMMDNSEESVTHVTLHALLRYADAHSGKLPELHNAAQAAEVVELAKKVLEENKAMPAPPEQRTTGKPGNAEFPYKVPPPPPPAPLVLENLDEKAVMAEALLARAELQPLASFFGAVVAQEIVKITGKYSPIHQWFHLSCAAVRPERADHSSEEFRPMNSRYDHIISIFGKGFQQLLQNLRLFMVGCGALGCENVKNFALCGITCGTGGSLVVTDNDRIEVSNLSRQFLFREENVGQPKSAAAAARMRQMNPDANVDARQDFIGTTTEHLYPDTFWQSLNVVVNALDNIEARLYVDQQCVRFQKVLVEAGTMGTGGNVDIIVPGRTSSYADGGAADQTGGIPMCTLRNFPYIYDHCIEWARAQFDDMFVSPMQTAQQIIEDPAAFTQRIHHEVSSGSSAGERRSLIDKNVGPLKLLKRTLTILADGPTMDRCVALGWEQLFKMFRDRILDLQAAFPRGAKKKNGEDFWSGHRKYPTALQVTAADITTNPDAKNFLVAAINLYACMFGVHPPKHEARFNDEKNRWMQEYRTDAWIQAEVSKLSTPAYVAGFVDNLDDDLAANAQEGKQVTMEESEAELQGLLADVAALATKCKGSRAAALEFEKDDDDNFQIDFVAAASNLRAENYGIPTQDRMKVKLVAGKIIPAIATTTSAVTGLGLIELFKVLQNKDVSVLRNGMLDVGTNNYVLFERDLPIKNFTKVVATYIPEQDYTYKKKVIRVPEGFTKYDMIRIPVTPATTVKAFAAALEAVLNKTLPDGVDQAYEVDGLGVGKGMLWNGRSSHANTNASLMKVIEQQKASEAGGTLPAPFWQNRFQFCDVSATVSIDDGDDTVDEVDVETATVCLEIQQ
The assay is described as follows: Leishmania donovani Ubiquitin Activating Enzyme (LdE1). The class given is functional. To be noted: 30 µM.

The target in assay [3] is Sialic acid-binding Ig-like lectin 9 (Homo sapiens) (UniProt Q9Y336). The assay is described as follows: Hs-Siglec9 ALPHAscreen SOP 20170721. The conditions noted are these: 10 µM. For orientation: Bead proximity is the source of the signal in Alpha formats.
Sequence of Sialic acid-binding Ig-like lectin 9 (Homo sapiens) (Q9Y336 whole entry): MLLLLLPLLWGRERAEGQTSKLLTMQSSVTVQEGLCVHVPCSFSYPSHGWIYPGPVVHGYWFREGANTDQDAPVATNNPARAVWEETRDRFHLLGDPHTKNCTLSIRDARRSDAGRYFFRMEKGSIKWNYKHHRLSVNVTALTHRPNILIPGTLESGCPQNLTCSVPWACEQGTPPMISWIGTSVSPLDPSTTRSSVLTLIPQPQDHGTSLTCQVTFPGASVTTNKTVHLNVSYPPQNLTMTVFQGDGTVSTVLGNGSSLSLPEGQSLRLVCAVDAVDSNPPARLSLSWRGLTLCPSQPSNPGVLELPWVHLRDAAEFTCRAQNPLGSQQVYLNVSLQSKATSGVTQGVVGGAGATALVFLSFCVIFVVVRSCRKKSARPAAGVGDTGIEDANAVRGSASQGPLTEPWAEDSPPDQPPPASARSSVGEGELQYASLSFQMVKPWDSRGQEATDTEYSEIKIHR
The test system of a further assay is Trypanosoma cruzi. Briefly: Trypanosoma cruzi phosphomannomutase and mannose-1-phosphate guanylyltransferase assay. Type of assay: functional. To be noted: 10 µM.
The target of assay [4] is T2, Arginase-2, mitochondrial (Homo sapiens) (UniProt P78540).
T2 sequence (whole entry): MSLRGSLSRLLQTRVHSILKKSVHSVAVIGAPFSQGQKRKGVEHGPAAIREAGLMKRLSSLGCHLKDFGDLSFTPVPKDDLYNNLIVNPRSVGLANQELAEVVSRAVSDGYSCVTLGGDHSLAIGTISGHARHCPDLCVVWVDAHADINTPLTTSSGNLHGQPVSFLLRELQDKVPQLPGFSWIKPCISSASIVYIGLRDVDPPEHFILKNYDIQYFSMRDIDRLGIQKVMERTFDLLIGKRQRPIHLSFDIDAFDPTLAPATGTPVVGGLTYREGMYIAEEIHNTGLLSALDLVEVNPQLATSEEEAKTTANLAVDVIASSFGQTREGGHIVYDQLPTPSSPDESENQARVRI
Briefly: in vitro enzyme assay to detect the production of urea directly proportional to the activity of Arginase II. Also: in the data most compounds retested in dose-response had high values. The class given is functional. To be noted: 33.3 µM.

Assay [5] has as its target T3, Proteasome subunit beta (Trypanosoma cruzi) (UniProt O96673).
T3 sequence (whole entry): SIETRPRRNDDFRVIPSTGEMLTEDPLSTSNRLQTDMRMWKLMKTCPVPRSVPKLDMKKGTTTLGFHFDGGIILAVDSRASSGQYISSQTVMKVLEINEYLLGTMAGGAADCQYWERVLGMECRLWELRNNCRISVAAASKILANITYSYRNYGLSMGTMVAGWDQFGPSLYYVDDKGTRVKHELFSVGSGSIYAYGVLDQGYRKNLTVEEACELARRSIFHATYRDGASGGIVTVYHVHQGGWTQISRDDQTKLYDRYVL
Briefly: Trypanosoma cruzi proteasome chymotrypsin-like activity (TcProtChymo) assay. Also: in the data most compounds retested in dose-response had high values. To be noted: 9.37 µM. Type of assay: functional.

A further assay is filed under the species Homo sapiens. Briefly: To identify inhibition of the IFN signalling (Jak-Stat) pathway via expression of an eGFP reporter gene under the control of an IFN-stimulated response element (ISRE) containing MxA promoter. Type of assay: functional. To be noted: 30 µM. A general note: Reporter assays use an easily measured gene product as a stand-in for the process of interest.

In assay [6] the target is T4, Tyrosyl-tRNA synthetase, putative (Trypanosoma cruzi (strain CL Brener)) (UniProt Q4DSP6).
T4 sequence (whole entry): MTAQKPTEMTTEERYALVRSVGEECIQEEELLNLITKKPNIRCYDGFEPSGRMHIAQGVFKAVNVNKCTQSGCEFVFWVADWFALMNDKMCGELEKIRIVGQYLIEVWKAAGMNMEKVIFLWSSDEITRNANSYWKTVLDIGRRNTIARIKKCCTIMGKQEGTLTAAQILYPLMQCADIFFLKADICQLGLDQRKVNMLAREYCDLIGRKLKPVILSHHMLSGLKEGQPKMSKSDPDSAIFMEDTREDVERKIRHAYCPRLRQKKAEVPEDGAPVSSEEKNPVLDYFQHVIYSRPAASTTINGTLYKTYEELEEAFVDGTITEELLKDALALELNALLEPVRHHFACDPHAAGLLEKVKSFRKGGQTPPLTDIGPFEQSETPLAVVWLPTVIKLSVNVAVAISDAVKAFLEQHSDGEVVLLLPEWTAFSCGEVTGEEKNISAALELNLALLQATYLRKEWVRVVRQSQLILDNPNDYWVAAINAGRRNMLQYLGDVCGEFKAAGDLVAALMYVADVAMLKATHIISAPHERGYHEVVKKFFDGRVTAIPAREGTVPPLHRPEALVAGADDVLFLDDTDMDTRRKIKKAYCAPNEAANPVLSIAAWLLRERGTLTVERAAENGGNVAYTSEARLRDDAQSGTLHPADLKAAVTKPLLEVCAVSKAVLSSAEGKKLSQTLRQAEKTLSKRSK
Briefly: Trypanosoma cruzi tyrosyl tRNA synthetase (TcYRS) _High Tyrosine SOP. Also: in the data most compounds retested in dose-response had high values. The class given is functional. To be noted: 30 µM.

The target of assay [7] is T4, Tyrosyl-tRNA synthetase, putative (Trypanosoma cruzi (strain CL Brener)). Briefly: Trypanosoma cruzi tyrosyl tRNA synthetase (TcYRS) SOP. The class given is functional. The conditions noted are these: 30 µM.
For assay [8], the target named is Chromo domain-containing protein 1 (Saccharomyces cerevisiae (strain ATCC 204508 / S288c) (Baker's yeast)) (UniProt P32657). The assay is described as follows: ScCHD-1 Enzyme Inhibition Assay. Also: in the data most compounds retested in dose-response had high values. The class given is functional. The conditions noted are these: 30 µM.
Sequence of Chromo domain-containing protein 1 (Saccharomyces cerevisiae (strain ATCC 204508 / S288c) (Baker's yeast)) (P32657 whole entry, the tested form may be a part): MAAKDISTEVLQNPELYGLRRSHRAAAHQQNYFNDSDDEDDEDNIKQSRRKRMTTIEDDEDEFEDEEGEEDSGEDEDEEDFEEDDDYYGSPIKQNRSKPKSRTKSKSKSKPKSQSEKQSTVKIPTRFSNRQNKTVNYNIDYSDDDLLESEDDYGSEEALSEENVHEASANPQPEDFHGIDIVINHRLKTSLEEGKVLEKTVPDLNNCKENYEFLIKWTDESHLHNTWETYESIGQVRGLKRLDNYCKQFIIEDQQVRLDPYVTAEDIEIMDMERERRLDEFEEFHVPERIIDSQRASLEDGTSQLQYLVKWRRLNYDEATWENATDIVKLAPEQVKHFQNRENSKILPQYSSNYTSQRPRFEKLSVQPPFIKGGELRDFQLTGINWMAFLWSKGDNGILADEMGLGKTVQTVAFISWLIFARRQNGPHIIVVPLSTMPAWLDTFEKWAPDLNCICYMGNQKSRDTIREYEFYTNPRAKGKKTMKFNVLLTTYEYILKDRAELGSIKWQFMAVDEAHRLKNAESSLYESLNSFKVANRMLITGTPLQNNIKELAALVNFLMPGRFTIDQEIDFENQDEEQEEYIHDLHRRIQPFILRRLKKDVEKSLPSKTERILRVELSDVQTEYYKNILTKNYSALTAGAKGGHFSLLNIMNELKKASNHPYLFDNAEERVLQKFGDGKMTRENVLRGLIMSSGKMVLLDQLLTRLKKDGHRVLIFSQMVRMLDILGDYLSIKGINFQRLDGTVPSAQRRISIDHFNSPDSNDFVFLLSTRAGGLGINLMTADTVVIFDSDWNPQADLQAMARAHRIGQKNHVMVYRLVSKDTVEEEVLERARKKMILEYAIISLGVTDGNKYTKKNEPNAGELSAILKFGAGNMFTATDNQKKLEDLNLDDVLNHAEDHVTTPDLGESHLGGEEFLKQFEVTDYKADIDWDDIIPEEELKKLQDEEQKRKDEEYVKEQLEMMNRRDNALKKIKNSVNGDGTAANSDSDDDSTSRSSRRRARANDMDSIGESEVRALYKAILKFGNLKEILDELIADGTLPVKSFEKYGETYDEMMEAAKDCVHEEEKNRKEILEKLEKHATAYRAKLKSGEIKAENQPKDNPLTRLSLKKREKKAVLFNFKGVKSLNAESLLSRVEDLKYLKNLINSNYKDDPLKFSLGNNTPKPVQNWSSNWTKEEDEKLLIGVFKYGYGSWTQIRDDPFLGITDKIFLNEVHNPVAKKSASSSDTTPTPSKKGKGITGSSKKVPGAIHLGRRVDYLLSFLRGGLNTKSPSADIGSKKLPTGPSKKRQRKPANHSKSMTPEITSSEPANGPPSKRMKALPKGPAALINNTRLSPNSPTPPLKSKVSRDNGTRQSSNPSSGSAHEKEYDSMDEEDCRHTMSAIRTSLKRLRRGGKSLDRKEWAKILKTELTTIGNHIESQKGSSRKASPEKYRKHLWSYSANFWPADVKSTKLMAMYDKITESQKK

For some assays here: Potency and affinity values are given separately.

Sequence of Protein translocase subunit SecA (Escherichia coli (strain K12)) (P10408 whole entry): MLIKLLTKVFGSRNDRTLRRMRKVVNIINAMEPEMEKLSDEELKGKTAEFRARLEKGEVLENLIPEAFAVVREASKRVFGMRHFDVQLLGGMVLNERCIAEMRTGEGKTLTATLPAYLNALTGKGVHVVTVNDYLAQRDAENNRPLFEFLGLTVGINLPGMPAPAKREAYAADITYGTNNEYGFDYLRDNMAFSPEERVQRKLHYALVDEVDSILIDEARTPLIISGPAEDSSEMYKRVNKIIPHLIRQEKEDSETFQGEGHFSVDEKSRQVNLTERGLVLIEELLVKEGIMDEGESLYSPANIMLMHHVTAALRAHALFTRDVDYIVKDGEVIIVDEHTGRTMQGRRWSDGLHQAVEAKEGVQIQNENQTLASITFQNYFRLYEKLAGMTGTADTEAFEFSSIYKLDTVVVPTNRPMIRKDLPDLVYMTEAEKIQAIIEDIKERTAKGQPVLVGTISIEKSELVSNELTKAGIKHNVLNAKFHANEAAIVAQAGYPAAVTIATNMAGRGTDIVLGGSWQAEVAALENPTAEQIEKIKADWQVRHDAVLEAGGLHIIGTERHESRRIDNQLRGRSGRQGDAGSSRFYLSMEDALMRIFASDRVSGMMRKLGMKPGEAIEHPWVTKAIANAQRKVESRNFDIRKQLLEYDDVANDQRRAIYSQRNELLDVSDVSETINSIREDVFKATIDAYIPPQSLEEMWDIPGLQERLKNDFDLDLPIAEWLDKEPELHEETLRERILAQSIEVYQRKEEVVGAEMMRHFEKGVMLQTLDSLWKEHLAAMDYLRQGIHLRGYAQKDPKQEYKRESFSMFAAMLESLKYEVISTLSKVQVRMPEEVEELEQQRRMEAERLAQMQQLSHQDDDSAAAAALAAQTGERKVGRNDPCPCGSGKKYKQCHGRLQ

For the compound `O=C1CCCc2nccc(-c3ccccc3)c21`, the Percent Effect in assay [1] is 3.95%; in assay [2], 22.7%; in assay [3] it was -10%; in the assay on Trypanosoma cruzi it was 2.56%; in assay [4], 0.443%; in assay [5] it was 27.1%. In addition, the Percent Effect in the assay filed under Homo sapiens was 9.37%; in assay [6], 3.17%; in assay [7] it was -45%; in assay [8], -16.7%.

In the case of `O=C(NCCOc1ccc2c(c1)CCC2)N1CCS(=O)(=O)CC1`, the Percent Effect is -6.68% in [1]; 2.56% in assay [2]; -7.49% in assay [3]; -1.78% in the assay on Trypanosoma cruzi; -0.82% in assay [4]; 1.28% in assay [5]. For the same compound, the Percent Effect is 23.2% in the assay listed under Homo sapiens, -1.44% in assay [6], -1.21% in assay [7] and -2.29% in assay [8].

`Cc1ccc(F)cc1C(=O)N1C[C@@H](CN2CCOCC2)[C@@H](CO)C1`: the Percent Effect in assay [1] was -9.2%; in assay [2] it was 8.11%; in assay [3], 5.12%; with Trypanosoma cruzi it was 2.23%; in assay [4] it was 4.54%; in assay [5] it was 9.76%. In addition, the Percent Effect in the assay listed under Homo sapiens is 2.21%; in assay [6], 5.85%; in assay [7], 9.76%; in assay [8], -3.39%.

On to `CC(=O)N1CCCn2nc(CNS(=O)(=O)c3cc(C)cs3)cc2C1`, for which the Percent Effect is -6.27% in assay [1]; 2.7% in assay [2]; -0.0396% in assay [3]; -2.42% with Trypanosoma cruzi; 4.54% in assay [4]; 4.11% in assay [5]. For the same compound, the Percent Effect in the assay filed under Homo sapiens came to 0.293%; in [6] it was 4.79%; in [7], 7.32%; in assay [8], 3.74%.

With `Fc1cccc(CN2CCO[C@H]3[C@@H](OCc4ccccn4)CC[C@@H]32)c1`, the Percent Effect was -6.18% in [1]; 6.49% in [2]; -6.92% in [3]; 7.3% with Trypanosoma cruzi; -3.24% in assay [4]; 8.91% in assay [5]. Besides, the Percent Effect in the assay listed under Homo sapiens was 4.17%; in assay [6] it was 2.63%; in assay [7], 15.4%; in assay [8], -0.559%.

For `O=C(NCc1nn(-c2ccccc2)c2c1CCC2)N1CCSCC1`, the Percent Effect is -6.8% in assay [1]; -2.56% in assay [2]; -13.1% in [3]; 12.7% in the assay on Trypanosoma cruzi; -1.64% in assay [4]; 7.25% in assay [5]. The Percent Effect in the assay filed under Homo sapiens was 15.5%; in assay [6], 2.39%; in assay [7], 13.2%; in assay [8], -7.59%.

As for `Cc1cc(CN(C)C(=O)c2ccc(Cl)c(S(C)(=O)=O)c2)no1`, the Percent Effect in assay [1] is -9.03%; in assay [2], 13.3%; in assay [3], 7.77%; in the assay on Trypanosoma cruzi, 3.81%; in assay [4], -4.88%; in [5], 9.41%. Moreover, the Percent Effect is 6.05% in the assay listed under Homo sapiens, 1.58% in [6], 10.3% in assay [7] and -11.5% in assay [8].

For `COc1cccc(OCC2CCCN(C(C)=O)C2)c1` (stereo not given), the Percent Effect in assay [1] is -1.78%; in assay [2] it was 14.7%; in [3] it was -3.67%; in the assay on Trypanosoma cruzi it was -0.395%; in assay [4], -3.1%; in assay [5], 25.4%. For the same compound, the Percent Effect in the assay filed under Homo sapiens is 8.14%; in assay [6] it was 2.12%; in assay [7], 15%; in [8], -24.1%.

Consider `CN(Cc1ccc2c(c1)OCCO2)C(=O)Cn1ccccc1=O`, for which the Percent Effect in [1] was -0.175%; in [2], 13.3%; in assay [3], 1.7%; with Trypanosoma cruzi it was -5.02%; in assay [4], 5.76%; in assay [5], 19.8%. The Percent Effect in the assay listed under Homo sapiens is 3.52%; in [6], 2.63%; in assay [7] it was 7.69%; in assay [8], -7.25%.

Consider `O=C1NCCN(CC2CC2)C12CCN(Cc1ccc3c(c1)OCO3)CC2`, for which the Percent Effect in assay [1] is -1.54%; in assay [2], 19.5%; in [3] it was 3.24%; with Trypanosoma cruzi, -8.47%; in [4], 6.07%; in assay [5] it was 16.9%. Further, the Percent Effect in the assay listed under Homo sapiens was 30.6%; in assay [6], 4.74%; in assay [7] it was -7.69%; in assay [8], -3.74%.

For the compound `CCN(C)c1ncnc2c1CCN(Cc1ccc(OC)cc1)CC2`, the Percent Effect in assay [1] is -4.72%; in assay [2] it was 6.49%; in assay [3], -9.08%; in the assay with Trypanosoma cruzi, -2.04%; in assay [4], 2.43%; in assay [5] it was 13.5%. The Percent Effect is 25.4% in the assay listed under Homo sapiens, 0.526% in assay [6], 7.69% in [7] and -4.67% in assay [8].

(Values after ChEMBL document CHEMBL3988442, “University of Dundee, Small-Polar-MMV Screening Library” (2021).)
